{"source": "PubChem BioAssay AID2451", "about": "(National Center for Advancing Translational Sciences (NCATS), 2010)", "note": "The whole screen tested about 290,000 compounds, of which about 2,100 (0.72%) were called active. About 4% were inconclusive and are not listed. Calls come from the whole dose curve; as a rule, active = well fitted inhibition curve with a large enough effect; inconclusive = small, poorly fitted or top-dose-only effect, or effect the other way; inactive = flat fitted curve, though single readings scatter. This excerpt belongs to a sample that is enriched for actives. % is set by controls: 0 for no effect and ±100 for the full control effect; potency is the fitted concentration of half-maximal effect.", "data": [{"target": "Fructose-bisphosphate aldolase (Giardia intestinalis (strain ATCC 50803 / WB clone C6)) (UniProt A8B2U2)", "sequence (A8B2U2 whole entry, looked up)": "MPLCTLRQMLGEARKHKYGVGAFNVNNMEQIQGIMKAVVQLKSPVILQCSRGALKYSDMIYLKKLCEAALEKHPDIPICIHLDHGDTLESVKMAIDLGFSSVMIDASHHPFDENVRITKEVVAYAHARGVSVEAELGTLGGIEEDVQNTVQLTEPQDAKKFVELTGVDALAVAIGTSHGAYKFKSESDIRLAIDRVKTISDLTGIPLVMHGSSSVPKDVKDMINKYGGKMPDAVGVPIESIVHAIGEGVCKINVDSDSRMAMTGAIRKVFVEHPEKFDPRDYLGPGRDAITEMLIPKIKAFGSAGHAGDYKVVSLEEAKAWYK", "assay": "qHTS Assay for Inhibitors of Fructose-1,6-bisphosphate Aldolase from Giardia Lamblia; note: nearly all actives have a fitted effect of over 55% in size", "conditions": "purified Giardia FBPA; series mostly up to 59.6 µM; activity, negative = inhibition: at the top concentration", "how_it_was_run": "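40 nM FBPA preincubated 10 min at RT with compound (up to 57.5 uM final), then substrate plus GAPDH/TPI/NAD/arsenate coupling and diaphorase/resazurin added. Fluorescence read after 20 min at RT, 525/598 nm.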", "values": [{"molecule": "CC(C)CN(Cc1c(O)ccc2c(=O)c(-c3ccccc3)coc12)CC(C)C", "activity, negative = inhibition": "8.57% (inactive)"}, {"molecule": "COc1ccccc1-c1nnc(NC(=O)c2cccc(N3C(=O)CCC3=O)c2)o1", "activity, negative = inhibition": "10.3% (inactive)"}, {"molecule": "N#Cc1c(-c2ccccc2)cc(-c2ccccc2)nc1SCC(=O)O", "activity, negative = inhibition": "14.5% (inactive)"}, {"molecule": "O=C(NC(=S)Nc1ccc(S(=O)(=O)Nc2ncccn2)cc1)c1cccc(Br)c1", "activity, negative = inhibition": "1.97% (inactive)"}, {"molecule": "O=C(Nc1ccncc1)Nc1ccc(F)cc1", "activity, negative = inhibition": "-7.88% (inactive)"}, {"molecule": "Cc1ccccc1NC(=O)C1CCCN(C(=O)NCc2ccccc2)C1", "note": "(stereo not drawn)", "activity, negative = inhibition": "7.76% (inactive)"}, {"molecule": "Cc1ccccc1NC(=O)C1CCN(C(=O)NC2CCCCC2)CC1", "activity, negative = inhibition": "6.06% (inactive)"}, {"molecule": "CCN1CCN(C(=O)C2CCCN(S(=O)(=O)c3ccc(OC)c(OC)c3)C2)CC1", "note": "(stereo not drawn)", "activity, negative = inhibition": "5.43% (inactive)"}, {"molecule": "CCOC(=O)c1c(-c2ccccc2)oc2cc(Br)c(O)c(C=O)c12", "activity, negative = inhibition": "-9.36% (inactive)"}, {"molecule": "O=C(CN1C(=O)c2ccccc2C1=O)NCc1ccc(C(=O)O)cc1", "activity, negative = inhibition": "5.32% (inactive)"}, {"molecule": "O=C(CCC(=O)n1ncc2ccccc21)NCc1ccccc1Cl", "activity, negative = inhibition": "8.97% (inactive)"}, {"molecule": "Nc1ccccc1Sc1ccc(C(F)(F)F)cc1[N+](=O)[O-]", "activity, negative = inhibition": "-11.9% (inactive)"}, {"molecule": "O=C(c1cc(C(=O)N2CCN(c3ccc(F)cc3)CC2)cc([N+](=O)[O-])c1)N1CCN(c2ccc(F)cc2)CC1", "activity, negative = inhibition": "6.27% (inactive)"}, {"molecule": "Cc1cc(OCCN2CCCC2)ccc1C(C)C", "activity, negative = inhibition": "-14.5% (inactive)"}, {"molecule": "O=C(NCCCc1ccccc1)c1cc(COc2c(F)cccc2F)on1", "activity, negative = inhibition": "-2.9% (inactive)"}, {"molecule": "O=c1[nH]c2ccccc2n2c(-c3ccccc3)nnc12", "Potency": "0.998 µM (active)"}, {"molecule": "COc1ccc(Cl)cc1NC(=O)c1cccc(N2C(=O)C3CC=CCC3C2=O)c1", "note": "(stereo not drawn)", "activity, negative = inhibition": "2.26% (inactive)"}, {"molecule": "C=CCSc1nc2c(c(=O)[nH]c(=O)n2C)n1Cc1ccccc1", "activity, negative = inhibition": "18.8% (inactive)"}, {"molecule": "COc1ccc(CN2CCN(Cc3ccc(OC)c(OC)c3OC)CC2)cc1", "Potency": "14.1 µM (active)"}, {"molecule": "Cc1ccccc1-n1nc(C)c2c1N=C1C(Cl)=CC(Cl)=CN1C2c1ccc(C(=O)O)cc1", "note": "(stereo not drawn)", "Potency": "12.6 µM (active)"}, {"molecule": "COc1cc(OC)c(C(=S)N2CCCC2)cc1OC", "activity, negative = inhibition": "-20.3% (inactive)"}, {"molecule": "CCOC(=O)c1cc(Sc2ccccc2N)cc(C(=O)OCC)n1", "activity, negative = inhibition": "7.21% (inactive)"}, {"molecule": "CN(C)C(=O)CSc1n[nH]c(-c2ccco2)n1", "Potency": "15.8 µM (active)"}, {"molecule": "COC(=O)c1ccccc1NC(=O)C1CCN(C(=O)N2CCOc3ccccc32)CC1", "activity, negative = inhibition": "-3.52% (inactive)"}, {"molecule": "O=C(CCCC(=O)N1CCN(c2cccc(Cl)c2)CC1)c1ccccc1", "activity, negative = inhibition": "-11.4% (inactive)"}, {"molecule": "CCOc1ccc(-n2c(SCC(=O)Nc3cc(C(=O)O)ccc3Cl)nc3ccccc3c2=O)cc1", "activity, negative = inhibition": "14.4% (inactive)"}, {"molecule": "O=C1CCCN1CCCNC(=S)Nc1ccc(F)c(Cl)c1", "Potency": "14.1 µM (active)"}, {"molecule": "Cc1ccc(C(=O)Nc2nnc(C3=COCCO3)o2)cc1C", "Potency": "31.6 µM (active)"}, {"molecule": "O=C(Nc1ccccc1Cl)O/N=C(/c1ccccc1)c1ccccn1", "Potency": "15.8 µM (active)"}, {"molecule": "CC(C)c1ccc(S(=O)(=O)N2CCC3(CC2)OCCO3)cc1", "activity, negative = inhibition": "7.89% (inactive)"}, {"molecule": "CCCN1CCN(CCCNC(=O)CN2C(=O)COc3ccccc32)CC1", "activity, negative = inhibition": "-3.07% (inactive)"}, {"molecule": "COCCCNCCOCCOc1ccc(Cl)cc1Br", "activity, negative = inhibition": "-23.6% (inactive)"}, {"molecule": "O=S(=O)(Nc1ccc2cn[nH]c2c1)c1ccccc1", "activity, negative = inhibition": "-18.7% (inactive)"}, {"molecule": "CC(C)(c1ccccc1)c1ccc(OCCN)cc1", "activity, negative = inhibition": "0.0143% (inactive)"}, {"molecule": "Cc1ccc(N(Cc2cc(=O)[nH]c3ccccc23)C(=O)CCl)cc1", "activity, negative = inhibition": "-5.08% (inactive)"}, {"molecule": "C=CCNC(=S)N/N=C/c1ccc(C)s1", "activity, negative = inhibition": "5.8% (inactive)"}, {"molecule": "CC(=O)c1ccc(NC(=O)CCc2nnc3ccc(NCc4ccco4)nn23)cc1", "activity, negative = inhibition": "14.7% (inactive)"}, {"molecule": "COc1ccc(CNc2nc3c(c(=O)[nH]c(=O)n3C)n2Cc2ccccc2)cc1", "activity, negative = inhibition": "-2.3% (inactive)"}, {"molecule": "O=C1CSC(=S)N1c1ccc(O)cc1", "activity, negative = inhibition": "-21.6% (inactive)"}, {"molecule": "CN(C)CCOc1ccc(Cl)cc1C(C)(C)C", "Potency": "14.1 µM (active)"}, {"molecule": "Cc1cccc(C)c1OCCN1CCOCC1", "Potency": "15.8 µM (active)"}, {"molecule": "CC(C)CCn1c(=O)c2c(nc3n2CCCN3Cc2ccccc2)n(C)c1=O", "activity, negative = inhibition": "4.15% (inactive)"}, {"molecule": "COc1ccc(C2Oc3c(I)c(OC)cc(OC)c3CC2O)cc1OC", "note": "(stereo not drawn)", "activity, negative = inhibition": "7.26% (inactive)"}]}]}
